# JMJD2E inh: inhibitors of human JMJD2E histone demethylase. AID 2147. Potency, µM (series often up to 57.1 µM), without a hit: at the highest dose activity change, negative = inhibition, actives largely listed as inhibitors. B2RXH2. actives 1.6% (n = 230,000). JMJD2E catalytic domain, FDH-coupled NADH fluorescence (FDH is formaldehyde dehydrogenase);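 also: potency is read from the fitted curve at half-maximal effect; 0% = wells with enzyme and -100% = buffer wells without enzyme; nearly all actives have a fitted effect of over 50% in size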
# Target sequence (B2RXH2 1-337 limits assumed): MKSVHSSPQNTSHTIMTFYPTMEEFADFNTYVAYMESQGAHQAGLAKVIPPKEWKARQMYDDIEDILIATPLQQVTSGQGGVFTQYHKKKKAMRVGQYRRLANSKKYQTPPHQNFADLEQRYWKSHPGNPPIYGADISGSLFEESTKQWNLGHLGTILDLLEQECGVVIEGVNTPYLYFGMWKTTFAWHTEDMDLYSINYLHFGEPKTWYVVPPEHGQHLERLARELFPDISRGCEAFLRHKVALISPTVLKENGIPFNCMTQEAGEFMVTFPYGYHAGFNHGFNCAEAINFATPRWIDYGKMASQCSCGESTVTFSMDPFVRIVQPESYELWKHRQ
# HPGD block: blocks human HPGD enzyme activity; P15428; purified HPGD, NADH fluorescence kinetic, PGE2 substrate; Potency, µM, inactives show at the highest dose activity change, negative = inhibition, actives largely listed as inhibitors; actives 4.3% (n = 150,000); also: potency is read from the fitted curve at half-maximal effect
#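 20 nM HPGD preincubated 15 min at room temperature with compound in 50 mM Tris-HCl pH 8, 0.01% Tween 20. Started with 1 mM NAD+ and 30 uM prostaglandin E2; NADH fluorescence (360/450 nm) read 5 times over 30-s intervals, last minus first.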
# ALDH1A1 block: inhibitors of human aldehyde dehydrogenase 1A1; P00352; Purified ALDH1A1, NADH fluorescence, propionaldehyde substrate; Potency, µM (titrated, usually from 75.3 µM), inactives show at the highest dose activity, negative = inhibition, hits mostly inhibitors; actives 7.3% (n = 220,000);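 also: potency is read from the fitted curve at half-maximal effect; plate controls were no enzyme wells and a reference inhibitor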
# PNC assembly inh: inhibitors of perinucleolar compartment assembly; activity change (PNC), negative = inhibition, % at 10 µM; PC3M PTB-GFP, PNC prevalence imaging, 16 h; hits give low values; actives 3.1% (n = 140,000);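 active = readout at or below -70, meaning at least 70% loss of cells showing the perinucleolar compartment, a nuclear body marking cancer cells; inconclusive = readout between -30 and a set limit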;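 also: plate controls were DMSO wells for no effect and camptothecin positive control wells for full effect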
#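 PC3M cells stably expressing PTB-GFP, 750–1000 cells/well, treated 16 h at 37 °C with compound (23 nl of library stock), in duplicate. After paraformaldehyde fixation and Hoechst stain, imaged at 20x; PNC prevalence scored by image analysis.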
# The depositor's hits bear a star; ? = inconclusive; nt = no result shown; [ ] = dose if it differs, or a comment. This is a sample that favours compounds with a hit; in the whole collection about 11% have one here. Unless noted, calls follow the shape of the dose curve; as a rule, active = well fitted inhibition curve with a large enough effect (not every such curve was filed as active); inconclusive = small, poorly fitted or top-dose-only effect, or another doubt; inactive = no such curve, though single readings can be large or run the other way. Unless noted, % is scaled to controls: 0 for no effect and ±100 for the full control effect.
SMILES,JMJD2E inh,HPGD block,ALDH1A1 block,PNC assembly inh
O=C(NCc1ccco1)C(=O)NCC1OCCN1S(=O)(=O)c1ccccc1 (stereo not given),-10.3%,-10.1%,?,57.7
Cn1c(SCC(=O)Nc2ccc3c(c2)oc2ccccc23)nnc1-c1ccccc1,?,-7.3%,25.1µM*,5.0
CCOC(=O)C1=C(C)NC2=C(C(=O)CC(C)(C)C2)C1c1ccc(N(C)C)cc1 (stereo not given),?,-4.9%,?,-12.8
COc1ccc(CCNC(=O)C2CCN(S(=O)(=O)c3ccc(Cl)cc3)CC2)cc1OC,1.6%,-7.9%,-6.6%,-100.0*
COc1ccc(Nc2nc3ccc(C)cn3c(=O)c2/C=N/O)cc1,3.1%,nt,1.8%,nt
CCCCCCOc1ccc(-c2ccc(C#N)cn2)cc1,?,?,?,4.4
CCOC(=O)c1cc(-c2ccccc2)n(CC(=O)O)c1C,2.8%,25.1µM*,?,-29.7
COCCCN(C(=S)NC(=O)C(C)(C)C)c1c(N)n(Cc2ccccc2)c(=O)[nH]c1=O,-16.5%,nt,28.2µM*,nt
CCOc1cc(C(=O)NCCN2C(=O)S/C(=C\c3cccnc3)C2=O)cc(OCC)c1OCC,-0.9%,-7.9%,11.5%,7.9
CCc1c(C)sc2nc3c(C(=O)N4CCOCC4)cc(C(=O)c4cc(F)ccc4O)cn3c(=O)c12,-9.5%,nt,?,nt
COc1ccc(NC(=O)N(C2CCCCC2)C(C)c2cccnc2)c(OC)c1 (stereo not given),-1.4%,-3.7%,1.1%,-84.9*
S=c1[nH]nc(-c2cccnc2)n1/N=C/c1ccccc1,1.0%,nt,nt,nt
CCOC(=O)N1CC=C2C(C#N)=C(N)C(C#N)(C#N)[C@H](c3ccsc3)[C@H]2C1,60.6%,-12.7%,?,-29.3
Cn1cc(-c2nc3cncnc3n(Cc3ccccc3Cl)c2=O)c2ccccc21,nt,nt,-15.0%,nt
CC(C)N1CCN(Cc2cn[nH]c2C2CCCCC2)CC1CCO (stereo not given),3.6%,nt,6.1%,nt
CS(=O)(=O)N1CCCC(C(=O)NCc2ccccn2)C1 (stereo not given),9.3%,-2.1%,-12.6%,-110.4*
O=C(CSc1nc(-c2cccs2)cc(C(F)(F)F)n1)Nc1cc(OCC(F)(F)F)cc([N+](=O)[O-])c1,-5.4%,-0.1%,2.5%,-89.9*
Cc1cc(NC(=O)CN2CCOCC2)n(-c2ccccc2)n1,5.6%,nt,nt,nt
CC=CC1=C(C(=O)O)N2C(=O)[C@H](NC(=O)[C@H](N)c3ccc(O)cc3)[C@@H]2SC1,nt,-19.8%,?,nt
Cc1ccc(NC2=C(N3CCCCC3)C(=O)c3ccccc3C2=O)cc1,1.3%,nt,6.9%,13.5
CN(C)S(=O)(=O)c1ccc(C(=O)Nc2nnc(SCc3cccc4ccccc34)s2)cc1,?,?,?,-134.0*
CS(=O)(=O)N1CCC(Oc2ccccc2C(=O)NC(C2CC2)C2CC2)CC1,7.3%,nt,?,nt
CCN1C(=O)C(CC(=O)Nc2ccc(OC)cc2)N(CCc2ccc(F)cc2)C1=S (stereo not given),-16.3%,nt,14.1µM*,nt
Cc1ccc2c(c1)C1C=CCC1C(C(=O)O)N2 (stereo not given),?,20µM*,?,36.3
Cc1nn2c(N)c(C#N)cnc2c1-c1ccc(Cl)cc1,?,?,?,1.0
SMILES,JMJD2E inh,HPGD block,ALDH1A1 block,PNC assembly inh
COC1=C(Nc2ccc(C)cc2)C(=O)c2ccccc2C1=O,14.1µM*,11.2µM*,5.01µM*,-8.8
CCCCOC(=O)Nc1nnc(C(C)C)s1,2.9%,nt,-4.8%,nt
COc1cccc(NC(=O)/C=C/c2ccco2)c1,-16.3%,nt,25.1µM*,nt
C=C1CCN(C(C)C(=O)O)S(=O)(=O)c2ccccc21 (stereo not given),-6.8%,nt,nt,nt
Cc1cc(=O)oc2cc(OCC(=O)NCCc3nc4ccccc4[nH]3)ccc12,?,?,?,-86.6*
Cc1ccnc(SCC(=O)Nc2c(C)n(C)n(-c3ccccc3)c2=O)n1,6.0%,-5.8%,8.7%,26.5
c1ccc(CN2CCN(c3nc4ccccc4n4cnnc34)CC2)cc1,-9.8%,14.1µM*,-14.3%,18.0
Oc1ccccc1-c1cc(-c2ccco2)[nH]n1,?,?,14.1µM*,24.1
CC1=NN(c2ccccc2)C(=O)/C1=C/c1c(O)n(-c2ccc(F)cc2)[nH]c1=O,-2.8%,-24.9%,20µM*,23.0
CCN1C(=O)/C(=C2\SC(=S)N(CC3CCCO3)C2=O)c2ccccc21 (stereo not given),3.4%,-1.9%,?,13.9
Cc1c(Br)ccc(NC(=O)CCN2C(=O)C3C4CCC(C4)C3C2=O)c1C (stereo not given),-6.9%,2.6%,31.6µM*,23.2
COc1ccccc1NC(=S)NC(=O)/C=C/c1ccco1,?,28.2µM*,25.1µM*,4.3
CN(C)c1ccc(C(=C2C=CC(=[N+](C)C)C=C2)c2ccc(N(C)C)cc2)cc1,?,0.4%,-4.2%,nt

# Source: PubChem BioAssay
